Source: PubChem BioAssay (NCI)
About 83,000 compounds went through this panel and 20% of them were active in at least one assay; those are over-represented in the sample as a whole.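 A percent growth of 40 corresponds to 60% growth inhibition; 0 means no net growth; -100 means all cells died. Active threshold: below 10.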 Values without a mark were called inactive. The source made the active and inactive calls.

What was measured:
Assay in all cases: NCI-60 one-dose screen, 48 h (100 = growth as untreated, 0 = no growth, -100 = all killed)
Details in all cases: 10 µM unless noted
NCI-H23 lung = system: NCI-H23 lung
NCI-H226 lung = system: NCI-H226 lung
NCI-H322M lung = system: NCI-H322M lung
HOP-62 NSCLC = system: HOP-62 NSCLC
NCI-H460 lung = system: NCI-H460 lung
HOP-92 NSCLC = system: HOP-92 NSCLC
NCI-H522 lung = system: NCI-H522 lung
A549/ATCC NSCLC = system: A549/ATCC NSCLC
786-0 renal = system: 786-0 renal
COLO 205 colon = system: COLO 205 colon
DU-145 prostate = system: DU-145 prostate
K-562 leukemia = system: K-562 leukemia
MALME-3M melanoma = system: MALME-3M melanoma
MDA-MB-231 breast = system: MDA-MB-231 breast
RXF 393 renal = system: RXF 393 renal
SF-268 CNS = system: SF-268 CNS
SF-295 CNS = system: SF-295 CNS
SF-539 CNS = system: SF-539 CNS
UACC-257 melanoma = system: UACC-257 melanoma
M14 melanoma = system: M14 melanoma

Structure (SMILES) | growth (NCI-H23 lung) | growth (NCI-H226 lung) | growth (NCI-H322M lung) | growth (HOP-62 NSCLC) | growth (NCI-H460 lung) | growth (HOP-92 NSCLC) | growth (NCI-H522 lung) | growth (A549/ATCC NSCLC) | growth (786-0 renal) | growth (COLO 205 colon) | growth (DU-145 prostate) | growth (K-562 leukemia) | growth (MALME-3M melanoma) | growth (MDA-MB-231 breast) | growth (RXF 393 renal) | growth (SF-268 CNS) | growth (SF-295 CNS) | growth (SF-539 CNS) | growth (UACC-257 melanoma) | growth (M14 melanoma)
O=C(Nc1ccc(-c2nc(-c3cccc(OCCN4CCOCC4)c3)c(-c3ccnc(Br)c3)[nH]2)cc1)c1ccccc1 | 13.3% | 52.8% | 47.4% | -1.45% (active) | 7.26% (active) | 23.2% | 40.7% | 21.9% | -39.4% (active) | -25.2% (active) | 55.6% | 0.946% (active) | -21% (active) | 29.2% | -49.9% (active) | 38.9% | -70.9% (active) | -39.8% (active) | -0.153% (active) | 6.5% (active)
Cc1nn(-c2ccccc2)c(-n2ccnc2)c1/C=N/Nc1nc(-c2ccc(F)cc2)cs1 | 58.1% | 50.3% | 88.8% | 98.8% | 83.3% | 42.9% | 73.6% | 65% | 106% | 70.8% | 87.5% | 38.8% | 83.2% | 79.6% | 88.5% | 76.9% | 77.3% | 87.6% | 75.6% | 79.7%
Cc1cc(C)c(-c2c(N)cc(Br)cc2Br)c(N)c1 | 70.9% | 76.3% | 102% | 39.4% | 83% | -6% (active) | 62.9% | 55.5% | 45.9% | 54% | 71.2% | 13.4% | 26.9% | 56.4% | 10.5% | 76.1% | 36.7% | 46.9% | 66.8% | 41.4%
O=c1c2cc(F)ccc2sc2c(NCCCNCCO)nc3ccc(F)cc3c12 | 82.5% | 84.8% | 79.4% | 71.5% | -32.8% (active) | 4.67% (active) | 60.9% | 64.7% | 64.1% | 23.3% | 37.4% | -33.5% (active) | 85.5% | -7.79% (active) | 63% | 51.8% | 98.6% | 63.9% | 94% | 8.53% (active)
COc1ccc(C2NC(=O)C(C#N)c3c2sc2c(F)cccc32)c(OC)c1 (stereo not given) | 64.8% | 62.2% | 90.4% | 57.4% | 31.8% | 42.2% | 7.97% (active) | 58.5% | 68.5% | 88.3% | 90.5% | 23.9% | 39.8% | 72.7% | 9.65% (active) | 52.1% | 27.7% | 8.87% (active) | 68.3% | 37.8%
CSc1nc2ccc(C)cc2cc1/C=N/O | 99.4% | 76.7% | 94.3% | 82.8% | 91.1% | 72.2% | 75.7% | 71.8% | 89.9% | 102% | 93% | 94.7% | 108% | 83.5% | 87.3% | 83.1% | 101% | 91.1% | 80.6% | 87.8%
O=c1c2cc(F)ccc2sc2c(N3CCNCC3)nc3ccc(F)cc3c12 | 61.3% | 83.8% | 55.4% | 57.5% | -88.4% (active) | 7.38% (active) | 8.28% (active) | 13.2% | 60.5% | -51.9% (active) | -84.7% (active) | -37.8% (active) | 82.6% | -76.4% (active) | 50.9% | 48.3% | 77.8% | -89.4% (active) | 96.3% | -62% (active)
CN(C)CCN1CCN(c2ncccc2C2Nc3ccccc3-n3cccc32)CC1 (stereo not given) | 96.2% | 102% | 102% | 109% | 106% | 84.9% | 104% | 103% | 91.8% | -48.6% (active) | 110% | 89.4% | 106% | 93.6% | 101% | 92.3% | 103% | 101% | 101% | 106%
